Reference: the supplement of paper PMC10338343
± gives the standard deviation. Whole data set: some 8,200 sequences, median “pre-steady-state target cleavage rate” near 0.024, cut for the highest 2% near 1.3. The list comes from a sample in which the highest values are over-represented; it also holds similar and randomly drawn sequences.

Tested on: MIWI (PIWIL1) piRISC loaded with L1MC piRNA (30 nt)
Assay: pre-steady-state target cleavage rate (min^-1); MIWI and MILI are mouse PIWI proteins and EfPiwi is from a freshwater sponge; tags in brackets are library labels; higher = faster piRNA-guided slicing of the target
Conditions: guide: L1MC piRNA 5'p-UAACUAAAUACUAUGCAAGCUGUAGGUCCU
Experimental: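 Cleave-'n-Seq: a library of target RNAs (target site embedded in constant flanks, ACAGCATTCCGCGTTAGTGATATCCG... 5' flank; DNA-blocked outside the site) at 0.1 nM was incubated with 1 nM active mouse MILI or MIWI piRISC (synthetic 5'-monophosphorylated piRNA guide) with or without 500 nM mouse GTSF1 at 33 °C for 1 min to 16 h. Uncleaved targets were sequenced and normalised to non-target controls, and the pooled three trials were fitted to a burst-and-steady-state model to give the pre-steady-state cleavage rate (min^-1; k3 is constrained to at most 1e-4). Sequence is the target site only; target names encode pairing extent (gX:gY) and contiguous / 1-mismatch / 2-mismatch / bulge geometry. Fits with R² ≤ 0 are excluded.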

[1] = auxiliary factor: 500 nM mouse GTSF1
[2] = auxiliary factor: none (no GTSF1)

Sequence | pre-steady-state target cleavage rate [1] | pre-steady-state target cleavage rate [2]
AGGACCUAGUCCUUGCAUAGUAUUUACAAA | 0.256 ± 0.046 | 0.00328 ± 0.0019
UGGAACCUACAGCUUGCAUAGUAUUUAGUUA | 1.41 ± 0.1 | 0.0747 ± 0.016
UGGACCUACAGCAUGCUUAGUAUUUAGUUA | 0.877 ± 0.056 | 0.0147 ± 0.0037
UCCUCCUACUGCUUGCAUAGUAUAUAGUUA | 0.472 ± 0.026 | 0.0228 ± 0.0045
UCCUGCUACAGCUUGCAUAGUAUUUAGUA | 0.422 ± 0.071 | 0.00464 ± 0.0019
AGGACCUACAGCUUGCAUAGAUAUUUAGUUA | 0.143 ± 0.048 | –
UCCAGCUACACCUUGCAUAGUAUUUAGUUA | 0.797 ± 0.034 | 0.0443 ± 0.0068
UCGACGAACAGCUUGCAUAGUAUUUAGUUA | 1.38 ± 0.049 | 0.0836 ± 0.015
UCCUGGAUGUGCAUGCAUAGUAUUUAGUAA | 0.0251 ± 0.0072 | 0.00346 ± 0.0025
UCCUGCUACAGCUUGCAUAGUAUAUUGUUA | 0.377 ± 0.037 | 0.0123 ± 0.0026
UGGACCUACAGCUUGCAUGGUAUUUAGUUA | 1.38 ± 0.079 | 0.0478 ± 0.01
UCCUGGAUGAGCUAGCAUAGUAUUUAGAAA | 0.124 ± 0.029 | –
UGGACCUACAGCUUGAUAGUAUUUAGUUA | 1.03 ± 0.096 | 0.0103 ± 0.003
AGGACCUACAGCUUCAUAGUAUUUAGUUA | 1.11 ± 0.053 | 0.0309 ± 0.0073
UGGACCUACAGCUUGCAUAGUAUAUAGUAA | 0.356 ± 0.038 | 0.012 ± 0.0037
UCCUGGAUCAGCAUGCAUAGUAUUUAGAUA | 0.375 ± 0.034 | 0.00494 ± 0.0022
UCGACCUACAGGUUGCAAAGUAUUUAGUUA | 1.33 ± 0.054 | 0.0193 ± 0.0046
UCCUCCUACAGCUUGCAUAGAAAUUAGUUA | 0.169 ± 0.019 | 0.00268 ± 0.0024
UCGACCUACAGGUUGCAUAGUAUUUAGUUA | 1.14 ± 0.053 | 0.0468 ± 0.0088
UCGACCUACAGCUGUGCAUAGUAUUUAGUUA | 1.42 ± 0.073 | 0.0386 ± 0.0081
UGGACGUACAGCUUGCUUAGUAUUUAGUUA | 1.37 ± 0.069 | 0.0454 ± 0.0082
UCCUCCUACAGCUUGGAUAGUAUUUAGAUA | 0.372 ± 0.039 | 0.00865 ± 0.0019
AUGGACCUACAGCUUGCAUAGUAUUUAGUUA | 1.34 ± 0.088 | 0.0872 ± 0.018
ACCUCCUACAGCUUGCAUAGUAUUUAGUAA | 0.85 ± 0.046 | 0.0351 ± 0.0072
ACGUCCUACAGCUUGCAUAGUAUUUAGUUA | 1.52 ± 0.055 | 0.0835 ± 0.013
UCCUGGAUGUGCUUGCUUAGUAUUUAGUAA | 0.0383 ± 0.008 | 0.0104 ± 0.0033
UCCUGGAACAGGUUGCAUAGUAUUUACUUA | 0.164 ± 0.023 | 0.0109 ± 0.0022
UCCUGCUUCAGCUUGCAUAGUAAUUAGUUA | 0.823 ± 0.043 | 0.0173 ± 0.0042
AGGACGUACAGCUUGCAAAGUAUUUAGUUA | 1.11 ± 0.057 | 0.0396 ± 0.0083
AGGACGUAGAGCUUGCAUAGUAUUUAGUUA | 1.17 ± 0.072 | 0.047 ± 0.0083
